Laboratory results as given in article PMC7862700, “An all-to-all approach to the identification of sequence-specific readers for epigenetic DNA modifications on cytosine”.

How the values were obtained:
Test in all cases: DAPPL (digital affinity profiling via proximity ligation, sequencing); 10 mM Tris-HCl pH 7.5, 50 mM NaCl, 1 mM DTT, 4% glycerol, room temperature, 30 min; GST-TFs on glutathione beads, 16-mer random dsDNA library, 0.1% formaldehyde crosslink after washing; high values mean tight binding
Conditions in all cases: protein: recombinant; tags: N-terminal GST; dsDNA, one strand shown
ELK1 = biological target: T1, ELK1 (Homo sapiens, UniProt P19419 1-428)
T1 sequence: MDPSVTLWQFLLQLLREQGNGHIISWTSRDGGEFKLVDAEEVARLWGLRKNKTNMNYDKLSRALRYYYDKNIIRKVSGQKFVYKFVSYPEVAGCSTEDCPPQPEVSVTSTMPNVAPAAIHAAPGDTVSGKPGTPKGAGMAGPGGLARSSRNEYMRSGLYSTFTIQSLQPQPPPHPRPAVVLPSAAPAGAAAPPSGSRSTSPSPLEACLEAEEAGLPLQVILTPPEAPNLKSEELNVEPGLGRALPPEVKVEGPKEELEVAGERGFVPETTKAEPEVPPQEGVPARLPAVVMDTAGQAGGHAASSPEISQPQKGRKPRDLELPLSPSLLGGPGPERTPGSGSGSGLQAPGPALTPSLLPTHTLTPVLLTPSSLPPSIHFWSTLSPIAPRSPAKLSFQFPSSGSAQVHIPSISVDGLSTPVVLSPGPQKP
In short: (§1)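 A tag-only sample was pooled with DNA-barcoded human transcription factors that had been expressed in yeast as GST fusions and captured on glutathione beads. The pools were incubated for 30 min at room temperature with 200 nmole of a random double-stranded 16-mer DNA library in Tris/NaCl/DTT/glycerol buffer, then washed, crosslinked with 0.1% formaldehyde, proximity-ligated (BsaI/T4 ligase, 1 h, 37 °C), PCR-amplified and sequenced on an Illumina NextSeq500. Binding signal is each hexamer's read frequency for a factor divided by its frequency for the tag-only sample.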

GABPA = biological target: T2, GABPA (Homo sapiens, UniProt Q06546 1-454)
T2 sequence: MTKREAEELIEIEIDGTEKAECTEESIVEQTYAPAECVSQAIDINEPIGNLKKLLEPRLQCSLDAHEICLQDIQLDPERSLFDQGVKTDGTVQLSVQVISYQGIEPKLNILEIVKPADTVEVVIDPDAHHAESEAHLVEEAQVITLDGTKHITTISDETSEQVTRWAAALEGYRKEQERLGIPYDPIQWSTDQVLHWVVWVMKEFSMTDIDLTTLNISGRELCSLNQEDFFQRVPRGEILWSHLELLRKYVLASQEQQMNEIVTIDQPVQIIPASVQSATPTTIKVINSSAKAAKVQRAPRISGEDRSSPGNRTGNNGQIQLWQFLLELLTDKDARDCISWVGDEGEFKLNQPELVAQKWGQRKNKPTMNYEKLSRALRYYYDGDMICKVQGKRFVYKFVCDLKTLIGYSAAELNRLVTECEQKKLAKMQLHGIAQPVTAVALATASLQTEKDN
In short: as §1

ERG = biological target: T3, ERG (Homo sapiens, UniProt P11308 1-479)
T3 sequence: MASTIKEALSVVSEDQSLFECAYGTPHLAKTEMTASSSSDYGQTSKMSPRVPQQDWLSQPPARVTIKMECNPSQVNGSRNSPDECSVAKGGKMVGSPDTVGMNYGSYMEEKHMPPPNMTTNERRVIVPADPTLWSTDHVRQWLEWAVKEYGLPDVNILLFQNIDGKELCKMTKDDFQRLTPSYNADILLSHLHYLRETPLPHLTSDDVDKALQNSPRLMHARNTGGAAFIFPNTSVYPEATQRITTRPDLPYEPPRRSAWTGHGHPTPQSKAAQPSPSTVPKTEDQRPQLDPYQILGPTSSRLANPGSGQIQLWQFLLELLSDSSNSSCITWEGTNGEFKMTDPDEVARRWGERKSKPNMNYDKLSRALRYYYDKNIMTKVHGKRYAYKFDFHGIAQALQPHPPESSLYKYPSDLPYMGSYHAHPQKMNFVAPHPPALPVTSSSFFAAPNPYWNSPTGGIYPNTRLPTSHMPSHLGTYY
In short: as §1

ELF1 = ELF1 (Homo sapiens, UniProt P32519 1-619)
Chain of ELF1 (P32519 whole entry): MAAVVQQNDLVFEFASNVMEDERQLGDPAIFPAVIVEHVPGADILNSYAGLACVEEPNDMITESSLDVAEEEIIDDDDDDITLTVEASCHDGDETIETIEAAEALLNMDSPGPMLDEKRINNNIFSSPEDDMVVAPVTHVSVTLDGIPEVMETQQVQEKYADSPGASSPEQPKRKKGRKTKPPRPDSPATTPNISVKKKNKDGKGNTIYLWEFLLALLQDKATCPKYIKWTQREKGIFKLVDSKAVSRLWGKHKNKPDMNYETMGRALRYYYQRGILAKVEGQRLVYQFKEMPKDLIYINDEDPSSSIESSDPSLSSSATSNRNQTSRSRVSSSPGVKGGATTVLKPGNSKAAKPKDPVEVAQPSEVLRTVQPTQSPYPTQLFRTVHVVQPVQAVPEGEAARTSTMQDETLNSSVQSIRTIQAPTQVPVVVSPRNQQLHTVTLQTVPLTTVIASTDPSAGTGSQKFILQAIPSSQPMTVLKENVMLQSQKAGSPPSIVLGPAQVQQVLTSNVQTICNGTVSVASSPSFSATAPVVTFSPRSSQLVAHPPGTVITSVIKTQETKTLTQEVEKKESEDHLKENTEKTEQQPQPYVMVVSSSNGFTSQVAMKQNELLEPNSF
In short: as §1

EHF = biological target: T4, EHF (Homo sapiens, UniProt Q9NZC4 1-300)
T4 sequence: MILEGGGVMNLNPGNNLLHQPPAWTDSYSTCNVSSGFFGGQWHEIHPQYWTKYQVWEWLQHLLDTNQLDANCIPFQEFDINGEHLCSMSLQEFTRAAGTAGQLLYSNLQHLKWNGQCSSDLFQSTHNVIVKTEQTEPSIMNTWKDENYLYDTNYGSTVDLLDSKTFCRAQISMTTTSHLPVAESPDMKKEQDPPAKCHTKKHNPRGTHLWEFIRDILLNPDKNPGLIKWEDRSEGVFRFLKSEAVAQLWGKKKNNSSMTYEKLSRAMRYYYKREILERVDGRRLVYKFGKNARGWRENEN
In short: as §1

FEV = biological target: T5, FEV (Homo sapiens, UniProt Q99581 1-238)
T5 sequence: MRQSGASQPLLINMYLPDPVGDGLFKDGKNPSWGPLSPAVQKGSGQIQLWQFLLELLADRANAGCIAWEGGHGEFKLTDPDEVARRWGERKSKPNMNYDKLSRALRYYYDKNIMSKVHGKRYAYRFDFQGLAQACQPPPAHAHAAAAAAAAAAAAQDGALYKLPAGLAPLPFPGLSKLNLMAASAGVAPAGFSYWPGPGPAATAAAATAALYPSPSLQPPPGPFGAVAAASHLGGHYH
In short: as §1

ETV5 = ETV5 (Homo sapiens, UniProt P41161 1-510)
Chain of ETV5 (P41161 whole entry): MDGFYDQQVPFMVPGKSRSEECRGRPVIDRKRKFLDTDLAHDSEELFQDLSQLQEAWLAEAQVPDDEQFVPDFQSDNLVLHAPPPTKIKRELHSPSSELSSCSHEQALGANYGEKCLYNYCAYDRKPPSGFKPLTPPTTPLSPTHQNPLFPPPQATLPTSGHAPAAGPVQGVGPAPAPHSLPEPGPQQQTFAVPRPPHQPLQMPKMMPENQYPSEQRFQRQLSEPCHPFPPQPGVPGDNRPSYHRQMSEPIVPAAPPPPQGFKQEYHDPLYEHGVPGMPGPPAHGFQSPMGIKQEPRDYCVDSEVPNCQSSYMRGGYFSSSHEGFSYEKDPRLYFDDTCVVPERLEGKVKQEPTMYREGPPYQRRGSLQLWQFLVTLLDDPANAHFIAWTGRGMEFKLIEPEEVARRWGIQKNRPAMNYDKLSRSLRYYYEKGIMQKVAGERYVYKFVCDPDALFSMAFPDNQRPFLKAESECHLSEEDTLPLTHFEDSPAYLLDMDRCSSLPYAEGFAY
In short: as §1

ELF4 = ELF4 (Homo sapiens, UniProt Q99607 1-663)
Chain of ELF4 (Q99607 whole entry): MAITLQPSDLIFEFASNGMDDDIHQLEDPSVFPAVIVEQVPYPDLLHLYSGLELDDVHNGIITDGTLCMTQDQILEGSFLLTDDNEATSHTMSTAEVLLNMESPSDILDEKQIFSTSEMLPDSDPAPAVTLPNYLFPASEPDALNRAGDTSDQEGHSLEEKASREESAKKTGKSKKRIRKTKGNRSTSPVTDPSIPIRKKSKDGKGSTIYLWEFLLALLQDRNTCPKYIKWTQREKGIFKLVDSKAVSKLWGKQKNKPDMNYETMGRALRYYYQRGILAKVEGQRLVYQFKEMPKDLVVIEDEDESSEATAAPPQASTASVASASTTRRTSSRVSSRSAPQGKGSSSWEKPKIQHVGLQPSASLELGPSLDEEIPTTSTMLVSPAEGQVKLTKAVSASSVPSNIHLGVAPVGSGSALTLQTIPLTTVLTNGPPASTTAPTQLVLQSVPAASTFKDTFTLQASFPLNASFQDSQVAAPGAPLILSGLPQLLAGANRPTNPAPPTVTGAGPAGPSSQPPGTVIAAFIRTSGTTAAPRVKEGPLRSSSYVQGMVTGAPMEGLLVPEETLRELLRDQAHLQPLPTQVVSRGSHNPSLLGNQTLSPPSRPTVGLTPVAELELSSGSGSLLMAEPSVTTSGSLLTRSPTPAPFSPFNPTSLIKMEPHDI
In short: as §1

ELK4 = biological target: T6, ELK4 (Homo sapiens, UniProt P28324-2 1-405)
T6 sequence: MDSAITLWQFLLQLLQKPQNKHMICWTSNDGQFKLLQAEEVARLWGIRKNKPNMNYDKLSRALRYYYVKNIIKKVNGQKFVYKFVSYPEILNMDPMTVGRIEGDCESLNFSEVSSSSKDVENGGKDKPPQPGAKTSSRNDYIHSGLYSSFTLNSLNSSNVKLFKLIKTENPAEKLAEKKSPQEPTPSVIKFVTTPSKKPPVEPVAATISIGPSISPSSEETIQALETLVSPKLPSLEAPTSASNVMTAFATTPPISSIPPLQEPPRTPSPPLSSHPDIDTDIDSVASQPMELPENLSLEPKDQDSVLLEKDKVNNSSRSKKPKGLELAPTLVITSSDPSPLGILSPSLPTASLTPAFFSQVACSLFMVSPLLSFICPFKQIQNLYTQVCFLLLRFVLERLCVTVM
In short: as §1

ELF3 = biological target: T7, ELF3 (Homo sapiens, UniProt P78545 1-371)
T7 sequence: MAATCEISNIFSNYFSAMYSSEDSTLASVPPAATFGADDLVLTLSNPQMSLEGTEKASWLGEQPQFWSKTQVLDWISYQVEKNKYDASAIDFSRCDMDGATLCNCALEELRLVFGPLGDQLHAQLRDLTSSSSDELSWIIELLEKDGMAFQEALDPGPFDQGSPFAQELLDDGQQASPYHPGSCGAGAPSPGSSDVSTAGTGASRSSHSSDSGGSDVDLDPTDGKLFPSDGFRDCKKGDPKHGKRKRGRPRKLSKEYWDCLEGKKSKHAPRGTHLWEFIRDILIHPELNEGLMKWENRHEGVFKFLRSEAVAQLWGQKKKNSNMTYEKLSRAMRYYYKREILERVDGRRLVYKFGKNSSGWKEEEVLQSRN
In short: as §1

ETV1 = ETV1 (Homo sapiens, UniProt P50549 1-477)
Chain of ETV1 (P50549 whole entry): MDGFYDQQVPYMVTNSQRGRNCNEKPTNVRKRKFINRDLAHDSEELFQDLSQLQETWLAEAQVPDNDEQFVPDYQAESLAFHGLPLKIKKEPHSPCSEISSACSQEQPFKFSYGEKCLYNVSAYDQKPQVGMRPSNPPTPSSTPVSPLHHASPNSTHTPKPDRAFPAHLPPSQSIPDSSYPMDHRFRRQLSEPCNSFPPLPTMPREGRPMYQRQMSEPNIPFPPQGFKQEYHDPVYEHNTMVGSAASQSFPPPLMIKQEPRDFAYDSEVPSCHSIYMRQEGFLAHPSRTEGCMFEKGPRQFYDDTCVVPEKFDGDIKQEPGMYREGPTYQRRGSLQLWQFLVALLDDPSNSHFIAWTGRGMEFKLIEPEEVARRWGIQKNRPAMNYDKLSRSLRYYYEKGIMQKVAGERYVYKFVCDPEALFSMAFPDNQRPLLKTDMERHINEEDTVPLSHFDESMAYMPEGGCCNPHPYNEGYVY
In short: as §1

ERF = biological target: T8, ERF (Homo sapiens, UniProt P50548 1-548)
T8 sequence: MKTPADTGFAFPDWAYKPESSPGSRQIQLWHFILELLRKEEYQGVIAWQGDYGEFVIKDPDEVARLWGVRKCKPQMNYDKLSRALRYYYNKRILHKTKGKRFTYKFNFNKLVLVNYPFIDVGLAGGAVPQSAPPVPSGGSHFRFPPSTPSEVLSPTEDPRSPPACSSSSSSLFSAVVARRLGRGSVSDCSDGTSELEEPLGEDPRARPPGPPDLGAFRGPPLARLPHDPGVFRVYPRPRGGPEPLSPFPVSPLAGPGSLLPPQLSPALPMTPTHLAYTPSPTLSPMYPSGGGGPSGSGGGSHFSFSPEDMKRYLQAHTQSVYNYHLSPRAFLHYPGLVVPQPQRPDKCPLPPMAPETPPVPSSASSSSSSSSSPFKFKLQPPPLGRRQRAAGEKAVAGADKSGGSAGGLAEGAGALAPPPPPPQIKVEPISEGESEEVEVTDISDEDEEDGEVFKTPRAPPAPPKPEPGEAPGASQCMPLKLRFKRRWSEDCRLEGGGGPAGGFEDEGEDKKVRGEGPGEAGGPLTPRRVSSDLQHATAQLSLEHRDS
In short: as §1

ETV3L = biological target: T9, ETV3L (Homo sapiens, UniProt Q6ZN32 1-361)
T9 sequence: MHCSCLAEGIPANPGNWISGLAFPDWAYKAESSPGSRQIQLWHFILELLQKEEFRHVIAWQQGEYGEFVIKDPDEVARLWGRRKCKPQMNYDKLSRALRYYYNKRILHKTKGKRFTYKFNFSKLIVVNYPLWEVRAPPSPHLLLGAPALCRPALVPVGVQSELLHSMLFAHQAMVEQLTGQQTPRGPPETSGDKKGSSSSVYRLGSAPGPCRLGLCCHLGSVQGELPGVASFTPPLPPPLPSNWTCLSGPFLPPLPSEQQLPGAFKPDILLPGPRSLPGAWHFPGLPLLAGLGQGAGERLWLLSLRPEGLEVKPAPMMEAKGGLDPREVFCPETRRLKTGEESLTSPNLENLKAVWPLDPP
In short: as §1

ETS2 = biological target: T10, ETS2 (Homo sapiens, UniProt P15036 1-469)
T10 sequence: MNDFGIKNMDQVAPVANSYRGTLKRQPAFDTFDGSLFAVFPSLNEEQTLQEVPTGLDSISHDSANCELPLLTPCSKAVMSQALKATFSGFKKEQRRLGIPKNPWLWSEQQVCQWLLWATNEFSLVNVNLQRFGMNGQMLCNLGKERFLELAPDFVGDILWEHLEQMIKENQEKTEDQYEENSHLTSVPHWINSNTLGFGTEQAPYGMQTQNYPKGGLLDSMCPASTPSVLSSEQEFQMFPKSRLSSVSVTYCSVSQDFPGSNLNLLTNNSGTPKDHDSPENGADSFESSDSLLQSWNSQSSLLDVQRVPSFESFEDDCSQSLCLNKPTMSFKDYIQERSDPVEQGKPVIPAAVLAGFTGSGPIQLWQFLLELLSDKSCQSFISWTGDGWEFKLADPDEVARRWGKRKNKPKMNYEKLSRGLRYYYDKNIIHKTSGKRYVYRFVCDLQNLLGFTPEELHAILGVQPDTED
In short: as §1

ETV7 = biological target: T11, ETV7 (Homo sapiens, UniProt Q9Y603 1-341)
T11 sequence: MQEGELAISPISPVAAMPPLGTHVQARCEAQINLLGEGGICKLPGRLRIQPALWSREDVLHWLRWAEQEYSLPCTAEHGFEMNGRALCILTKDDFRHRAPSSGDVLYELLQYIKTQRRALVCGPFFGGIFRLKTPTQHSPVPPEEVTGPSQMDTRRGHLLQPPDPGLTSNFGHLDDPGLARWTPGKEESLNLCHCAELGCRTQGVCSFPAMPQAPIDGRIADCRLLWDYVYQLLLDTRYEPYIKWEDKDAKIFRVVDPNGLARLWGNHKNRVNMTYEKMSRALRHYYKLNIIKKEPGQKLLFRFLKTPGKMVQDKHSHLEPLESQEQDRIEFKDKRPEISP
In short: as §1

ETV3 = biological target: T12, ETV3 (Homo sapiens, UniProt P41162-2 1-143)
T12 sequence: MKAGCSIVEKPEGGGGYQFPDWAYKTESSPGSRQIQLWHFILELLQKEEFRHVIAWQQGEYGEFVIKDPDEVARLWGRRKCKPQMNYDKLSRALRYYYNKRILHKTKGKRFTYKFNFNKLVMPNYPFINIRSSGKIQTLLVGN
In short: as §1

ETV6 = ETV6 (Homo sapiens, UniProt P41212 1-452)
Chain of ETV6 (P41212 whole entry): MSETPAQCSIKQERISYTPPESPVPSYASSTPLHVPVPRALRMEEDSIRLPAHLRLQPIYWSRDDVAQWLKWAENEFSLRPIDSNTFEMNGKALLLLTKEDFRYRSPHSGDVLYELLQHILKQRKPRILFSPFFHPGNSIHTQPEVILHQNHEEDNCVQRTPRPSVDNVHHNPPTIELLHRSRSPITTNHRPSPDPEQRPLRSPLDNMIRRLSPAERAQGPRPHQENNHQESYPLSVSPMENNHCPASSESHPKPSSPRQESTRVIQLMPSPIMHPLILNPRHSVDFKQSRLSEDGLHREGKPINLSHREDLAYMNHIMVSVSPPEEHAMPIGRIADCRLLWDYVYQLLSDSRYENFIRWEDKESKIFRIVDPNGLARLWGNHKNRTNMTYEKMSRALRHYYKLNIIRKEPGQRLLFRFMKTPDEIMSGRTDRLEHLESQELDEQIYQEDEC
In short: as §1

SPIB = SPIB (Homo sapiens, UniProt Q01892 1-262)
Chain of SPIB (Q01892 whole entry): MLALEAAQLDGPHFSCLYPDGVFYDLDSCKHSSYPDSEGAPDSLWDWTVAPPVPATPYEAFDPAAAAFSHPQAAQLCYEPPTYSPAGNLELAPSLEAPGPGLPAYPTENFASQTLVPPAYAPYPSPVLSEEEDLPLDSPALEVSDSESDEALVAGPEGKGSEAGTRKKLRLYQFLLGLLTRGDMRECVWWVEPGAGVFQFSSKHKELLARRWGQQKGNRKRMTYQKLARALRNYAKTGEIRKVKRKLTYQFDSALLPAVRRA
In short: as §1

Sequence	binding signal (ELK1)	binding signal (GABPA)	binding signal (ERG)	binding signal (ELF1)	binding signal (EHF)	binding signal (FEV)	binding signal (ETV5)	binding signal (ELF4)	binding signal (ELK4)	binding signal (ELF3)	binding signal (ETV1)	binding signal (ERF)	binding signal (ETV3L)	binding signal (ETS2)	binding signal (ETV7)	binding signal (ETV3)	binding signal (ETV6)	binding signal (SPIB)
TCACCG	1.16 fold enrichment (6-mer frequency, TF over GST control)	1.2 fold enrichment (6-mer frequency, TF over GST control)	1.14 fold enrichment (6-mer frequency, TF over GST control)	1.11 fold enrichment (6-mer frequency, TF over GST control)	1.05 fold enrichment (6-mer frequency, TF over GST control)	1.18 fold enrichment (6-mer frequency, TF over GST control)	1.13 fold enrichment (6-mer frequency, TF over GST control)	1.21 fold enrichment (6-mer frequency, TF over GST control)	1.04 fold enrichment (6-mer frequency, TF over GST control)	1.07 fold enrichment (6-mer frequency, TF over GST control)	1.15 fold enrichment (6-mer frequency, TF over GST control)	1.05 fold enrichment (6-mer frequency, TF over GST control)	1.09 fold enrichment (6-mer frequency, TF over GST control)	1.15 fold enrichment (6-mer frequency, TF over GST control)	1.02 fold enrichment (6-mer frequency, TF over GST control)	1.05 fold enrichment (6-mer frequency, TF over GST control)	1.03 fold enrichment (6-mer frequency, TF over GST control)	–
CAGCCT	1.11 fold enrichment (6-mer frequency, TF over GST control)	1.09 fold enrichment (6-mer frequency, TF over GST control)	–	1.06 fold enrichment (6-mer frequency, TF over GST control)	–	1.02 fold enrichment (6-mer frequency, TF over GST control)	1.04 fold enrichment (6-mer frequency, TF over GST control)	1.12 fold enrichment (6-mer frequency, TF over GST control)	1.01 fold enrichment (6-mer frequency, TF over GST control)	–	1.02 fold enrichment (6-mer frequency, TF over GST control)	1.1 fold enrichment (6-mer frequency, TF over GST control)	1.02 fold enrichment (6-mer frequency, TF over GST control)	–	1.13 fold enrichment (6-mer frequency, TF over GST control)	–	–	1.09 fold enrichment (6-mer frequency, TF over GST control)
